# Screening data from PubChem.
# The entries come from a sample that favours hits as a whole.
# RMI FANCM FP = disruptors of RMI1/RMI2 association with MM2 peptide – biochemical, fluorescence polarization, human, primary screen; RMI core complex (RMI1/RMI2) binding to FANCM MM2 peptide, human; RMI core complex with F-MM2 peptide; active compounds read low; FP signal (polarization) at 33 µM; 0.58% of 70,000 active; in the data active = FP signal below about 40
# * hit, by the source's call; ! = not active in a repeat.
SMILES,RMI FANCM FP
COc1ccc2nc(N(CCn3cccn3)C(=O)c3cc(C)no3)sc2c1,61
O=C(Nc1csc(-c2ccc(Oc3ccc(-c4nc(NC(=O)c5ccc(S(=O)(=O)N6CCOCC6)cc5)cs4)cc3)cc2)n1)c1ccc(S(=O)(=O)N2CCOCC2)cc1,9*
N#Cc1c(-c2ccco2)c2c([nH]c1=O)-c1ccccc1CC2,-59
O=C1CNC(=S)N1Cc1ccco1,51
Cc1cc(-c2ccccc2)nc2oc(C(=O)c3ccc(Cl)cc3)c(N)c12,54
Cc1ccc(C)c(S(=O)(=O)N2C(=S)NC(=O)C2Cc2ccccc2)c1 (stereo unspecified),75
O=c1c(Cl)c2oc3ccccc3nc-2c2ccccc12,32*
C=CCn1c(Cc2ccc(OC)c(OC)c2)n[nH]c1=S,55
COc1ccc(NC(=O)CNS(=O)(=O)c2ccc(C(C)(C)C)cc2)cc1,61
Cc1cc(O)c2c(c1)C(=O)c1cccc(O)c1C2=O,50
Cc1ccc(-c2csc3nnc(SCC(=O)Nc4cccc(C)c4)n23)cc1,63
CS(=O)(=O)c1cccc(-c2nnc(NC(=O)c3ccc(S(=O)(=O)N4CCc5ccccc5C4)cc3)o2)c1,64
NC(=O)c1c(NC(=O)CS(=O)(=O)c2ccccc2)sc2c1CCN(Cc1ccccc1)C2,21*
CC1=NN(c2ccccc2)C(=O)/C1=C\c1cc(C)n(-c2ccccc2)c1C,83
C=CCn1c(=O)c2ccc(C(=O)NCc3ccccc3)cc2n(CC(=O)Nc2ccc(F)cc2F)c1=O,58
COc1cccc(-n2c(SCC(=O)NCc3ccc(C)cc3)nc3c(c2=O)SCC3)c1,65
CCC(=O)Oc1cccc(N2C(=O)C3CCCCC3C2=O)c1 (stereo unspecified),53
O=C(O)CC(NS(=O)(=O)c1cc(S(=O)(=O)NC(CC(=O)O)c2ccccc2)c2cccc3c2c1NC3=O)c1ccccc1 (stereo unspecified),52
CCC(C(=O)Nc1cc(-c2ccco2)nn1-c1nc(C)c(C)c(=O)[nH]1)c1ccccc1 (stereo unspecified),31*
Cc1ccc(N2CCN(C(=O)c3cccc([N+](=O)[O-])c3)CC2)c(C)c1,62
CCOc1ccc(-c2csc(NC(=O)C3CCCCC3)n2)cc1,71
CCOC(=O)N1CCc2c(sc(N)c2-c2nc3ccccc3s2)C1,76
O=S(=O)(c1ccc2c(c1)OCCO2)N1CCN(c2ccc(-c3cccs3)nn2)CC1,82
COc1ccccc1-c1cnn2c(N3CCN(Cc4ccccc4)CC3)cc(C)nc12,60
CCOC(=O)c1oc2nc3c(c(-c4cccnc4)c2c1N)CCc1ccccc1-3,37*
SMILES,RMI FANCM FP
CSc1ccc(NC(=O)c2ccc(C)cc2)nn1,65
O=C(Nc1ccc(S(=O)(=O)N2CCOCC2)cc1)c1ccc(Cl)cc1,55
CCc1nc2c(sc3cccc(F)c32)c(=O)n1CC(=O)Nc1ccc(C)c(Cl)c1,91
COc1cc(Nc2nc3ccc(Br)cc3c(-c3ccccc3)c2-c2cc(-c3ccccc3)c3cc(Br)ccc3n2)cc(OC)c1OC,55
Cc1nc2cc3ccccc3cc2c(=O)n1/N=C\N(C)C,8*
Cc1cc(F)ccc1S(=O)(=O)ON1C(=O)c2ccccc2C1=O,27*
CCOC(=O)C1CCN(C(=O)CCc2nc3sc4c(c3c(=O)[nH]2)CCC(C(C)(C)C)C4)CC1 (stereo unspecified),62
O=C(Cc1ccc(F)cc1)Nc1nnc(-c2ccc(Br)s2)o1,67
COc1ccc2c(=O)c(-c3ccc(OCC=C(C)C)cc3)coc2c1,54
COC(=O)c1sccc1N/N=C(\C#N)C(=O)c1ccc(Cl)cc1,58
O=C(/C=C\c1ccco1)/C=C/c1ccc(-c2ccc(Cl)c(Cl)c2)o1,-11*
CN1C(=O)c2cccc(NC(=O)c3ccc(N(C)C)cc3)c2C1=O,68
CS(=O)(=O)c1ccc(Nc2nc(CC(=O)Nc3ccc(C(N)=O)cc3)cs2)cc1,63
O=C(NCCCn1ccnc1)C(=O)NCC1OCCN1C(=O)c1ccc2c(c1)OCO2 (stereo unspecified),59
C#CCSc1nnc(CNC(=O)c2ccc(C(C)(C)C)cc2)o1,58
Cc1ccc(S(=O)(=O)c2ccc(C(=O)Nc3cccc(C)c3C)cn2)cc1,64
Cc1cc(-c2ccccc2)nc2oc3c(SCC(=O)c4ccc(-c5ccccc5)cc4)ncnc3c12,32*
O=C1OC(=O)c2ccc(Br)c3cccc1c23,56
O=C(Nc1nnc(-c2ccncc2)o1)c1ccccc1I,70
O=C(NCc1cccnc1)c1ccc(=O)n(Cc2cccc(F)c2)n1,66
N#Cc1c(F)cccc1N1CCC(C(N)=O)CC1,54
O=C(Nc1nc2c(s1)Cc1ccccc1-2)c1nc2ccccc2s1,-62*
Cc1cccc(Nc2ccccc2C(=O)O)c1C,25*!
CC(/C=C1\SC(=O)NC1=S)=C\c1ccccc1,36
CC1=C(C)CC2C(=O)N(c3ccc(O)cc3)C(=O)C2C1 (stereo unspecified),59
SMILES,RMI FANCM FP
c1ccc(CN2c3ccccc3Sc3ccccc32)c(CN2c3ccccc3Sc3ccccc32)c1,66
CC12CCC(C(=O)N3CCC(C(=O)O)CC3)(CC1=O)C2(C)C (stereo unspecified),58
CN(C)c1ccc(C(CNC(=O)c2ccccc2[N+](=O)[O-])N2CCc3ccccc3C2)cc1 (stereo unspecified),57
CSc1nnc(CCCc2nnc(SC)o2)o1,46
O=C(CSC1CCCCC1)Nc1cc(C(F)(F)F)ccc1Cl,62
CC(=O)Nc1ccc(OCCCNC(=O)c2c(-c3ccccc3)noc2C)cc1,63
Cc1ccc(NC(=O)c2ccc(N3C(=O)CCC3=O)cc2)c(C(=O)c2ccccc2)c1,55
Cc1cc2c3c(c1)c(O)c(-c1ccccc1)c(=O)n3CCC2,62
O=C(Cn1cnc2c(cnn2C2CCS(=O)(=O)C2)c1=O)N1CCc2ccccc21 (stereo unspecified),66
Oc1c(Br)cc(Br)cc1C=Nc1ccccc1F,-4*
O=S(=O)(Nc1cccc(-c2ccc3nncn3n2)c1)c1cccnc1,55
COC(=O)c1sc2ccccc2c1NC(=S)NC(=O)c1ccc(Cl)cc1,63
CCN1CCC[C@H]1CNC(=O)c1c(OC)ccc(Br)c1OC,59
O=C(Nc1nnc2n1CCCS2)c1cc(C(F)(F)F)cc(C(F)(F)F)c1,55
OCCN/N=C\c1cc(Cl)cc(Cl)c1O,40
Cn1c(=O)cc2c3c(c(NS(=O)(=O)c4ccccc4)ccc31)C(=O)c1ccccc1-2,9*
CC1=C(C(=O)Nc2cccc(Cl)c2)C(c2cccs2)NC(=S)N1 (stereo unspecified),64
CC(=O)N1CCc2c(sc(NC(=O)CCSc3ccc(C)cc3)c2C(N)=O)C1,56
Oc1c(Cl)cc(Cl)cc1/C=N\NC(=S)NC1CC2CCC1C2 (stereo unspecified),11*
CC(C)(C)c1cc(N2CCN(C3CCCC3)CC2)n2ncc(-c3ccccc3)c2n1,60
CCOC(=O)c1c(NC(=O)CCS(=O)(=O)c2ccc(Cl)cc2)sc2c1CCN(C(C)=O)C2,66
CN(C)CCCNC(=O)Nc1ccc(Cl)cc1,42
Cc1c2c(n3c(nc4ccccc43)c1C#N)N(C(C)c1ccccc1)CC2 (stereo unspecified),79
CCOc1ccc(OCC(=O)Nc2cc(C)nn2-c2nc(-c3cccs3)cs2)cc1,104
